# Test results published in PubChem BioAssay (EPA / NIEHS).
# Where “and” joins values, the source holds several entries; their conditions need not be identical. Equal entries are not always repeated. Records with an inconclusive call do not appear. The source holds several records for some structures; these can differ, active in one and inactive in another. Calls of active or inactive are those of the source. Rule for the calls, unless noted: active = hit-call score of the fitted dose curve at least 0.9, where 1 is the maximum; inconclusive = response in the unintended direction; inactive = score below 0.9.
# Legend:
# [1] = target: Estrogen receptor (Homo sapiens) (UniProt P03372); assay: OT_ERa_GFPERaERE_0480: Odyssey Thera (OT) 8-hour HeLa Transcription Induction Assay for Estrogen Receptor (AID 2283381; active = hit-call score of the fitted dose curve at least 0.9, where 1 is the maximum; inactive = score below 0.9)
# Sequence of Estrogen receptor (Homo sapiens) (P03372 whole entry, looked up): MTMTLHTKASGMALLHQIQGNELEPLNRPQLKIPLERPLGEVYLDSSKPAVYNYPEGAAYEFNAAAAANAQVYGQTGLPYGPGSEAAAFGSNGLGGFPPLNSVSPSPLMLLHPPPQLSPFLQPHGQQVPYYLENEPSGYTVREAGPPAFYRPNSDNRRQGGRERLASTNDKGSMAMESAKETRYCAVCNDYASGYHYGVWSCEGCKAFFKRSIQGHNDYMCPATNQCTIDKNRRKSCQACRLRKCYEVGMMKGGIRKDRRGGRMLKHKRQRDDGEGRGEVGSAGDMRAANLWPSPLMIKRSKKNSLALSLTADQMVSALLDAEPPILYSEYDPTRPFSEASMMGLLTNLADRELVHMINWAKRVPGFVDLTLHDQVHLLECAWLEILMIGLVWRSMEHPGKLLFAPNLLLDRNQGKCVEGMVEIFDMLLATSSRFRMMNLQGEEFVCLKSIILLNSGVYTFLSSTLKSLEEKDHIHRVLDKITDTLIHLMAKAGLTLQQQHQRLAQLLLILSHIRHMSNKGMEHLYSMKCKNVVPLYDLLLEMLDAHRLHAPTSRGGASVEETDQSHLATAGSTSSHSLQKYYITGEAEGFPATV
# How it was run: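 Fluorescent reporter signal, imaged by microscopy and scored with image-analysis algorithms, was taken 8 h after chemical dosing of HeLa cells; activity was fitted upward relative to DMSO.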
# [2] = target: Estrogen receptor (Homo sapiens) (UniProt P03372); assay: OT_ERa_GFPERaERE_0120: Odyssey Thera (OT) 2-hour HeLa Transcription Induction Assay for Estrogen Receptor (AID 2283382)
# How it was run: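 HeLa, 384-well, 2 h chemical exposure; GFP reporter induction (ERE), fluorescence microscopy; high content image analysis; positive fitting direction vs DMSO.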
# [3] = target: Peroxisome proliferator-activated receptor gamma (Homo sapiens) (UniProt P37231); assay: OT_PPARg_PPARgSRC1_0480: Odyssey Thera (OT) 8-hour Protein-Complementation Assay for Peroxisome Proliferator-activated Receptor Gamma / SRC-1 Co-activator (AID 2283387);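 note: nuclear to cytoplasmic split Venus YFP fluorescence ratio reporting PPARg SRC-1 interaction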
# Sequence of Peroxisome proliferator-activated receptor gamma (Homo sapiens) (P37231 whole entry, looked up, the tested form may be a part): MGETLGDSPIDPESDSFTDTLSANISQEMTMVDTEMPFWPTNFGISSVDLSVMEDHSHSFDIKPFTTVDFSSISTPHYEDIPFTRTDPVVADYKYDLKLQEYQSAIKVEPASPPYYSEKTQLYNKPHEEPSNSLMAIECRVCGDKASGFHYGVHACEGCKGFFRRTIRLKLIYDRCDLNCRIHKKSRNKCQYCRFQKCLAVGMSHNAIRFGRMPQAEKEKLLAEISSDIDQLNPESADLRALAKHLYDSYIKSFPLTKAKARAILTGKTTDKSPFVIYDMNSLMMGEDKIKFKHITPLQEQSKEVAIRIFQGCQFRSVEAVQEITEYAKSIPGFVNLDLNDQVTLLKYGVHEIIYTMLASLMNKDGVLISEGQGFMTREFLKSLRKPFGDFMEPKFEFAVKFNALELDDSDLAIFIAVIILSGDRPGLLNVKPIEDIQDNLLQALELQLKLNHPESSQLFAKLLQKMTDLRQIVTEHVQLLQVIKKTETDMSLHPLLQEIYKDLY
# How it was run: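 Protein-fragment complementation of split Venus YFP reports PPARg/SRC-1 interaction in HEK293T (transfected 48 h before treatment), exposed 8 h. Readout: N/C fluorescence ratio at 488 nm from imaging, Draq5 for segmentation, positive fit relative to DMSO.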
# [4] = target: Peroxisome proliferator-activated receptor gamma (Homo sapiens) (UniProt P37231); assay: OT_PPARg_PPARgSRC1_1440: Odyssey Thera (OT) 24-hour Protein-Complementation Assay for Peroxisome Proliferator-activated Receptor Gamma/ SRC-1 Co-activator (AID 2283388);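 note: nuclear to cytoplasmic ratio of reconstituted Venus YFP fluorescence in fixed imaged cells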
# How it was run: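 Transient HEK293T, YFP fragments 1-158/159-239 (mutant IFP1/IFP2) fused to PPARg/SRC-1; 24 h dosing; fix 4% formaldehyde, Draq5; Opera imaging 488/635 nm; N/C ratio, gain vs DMSO.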
# [5] = target: Retinoic acid receptor RXR-alpha (Homo sapiens) (UniProt P19793); assay: OT_NURR1_NURR1RXRa_0480: Odyssey Thera (OT) 8-hour HEK293T Protein Complementation Assay for Nurr1/retinoid X receptor (RXR) (AID 2283385)
# Sequence of Retinoic acid receptor RXR-alpha (Homo sapiens) (P19793 whole entry, looked up, the tested form may be a part): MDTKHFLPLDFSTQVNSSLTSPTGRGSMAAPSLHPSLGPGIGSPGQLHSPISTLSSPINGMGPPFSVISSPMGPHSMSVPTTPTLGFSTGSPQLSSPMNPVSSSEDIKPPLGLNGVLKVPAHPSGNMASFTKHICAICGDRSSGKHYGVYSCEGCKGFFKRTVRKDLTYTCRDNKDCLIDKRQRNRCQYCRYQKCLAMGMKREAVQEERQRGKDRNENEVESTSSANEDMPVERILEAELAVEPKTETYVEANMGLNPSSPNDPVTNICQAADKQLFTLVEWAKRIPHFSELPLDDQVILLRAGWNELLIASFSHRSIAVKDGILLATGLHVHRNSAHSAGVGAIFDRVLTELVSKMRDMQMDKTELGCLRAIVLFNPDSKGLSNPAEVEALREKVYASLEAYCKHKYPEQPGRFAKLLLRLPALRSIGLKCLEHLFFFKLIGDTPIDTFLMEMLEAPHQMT
# How it was run: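 8 h compound exposure, HEK293T; Nurr1/RXRα fragment complementation; fluorescence intensity; positive fitting direction vs DMSO baseline.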
# [6] = target: Retinoic acid receptor RXR-alpha (Homo sapiens) (UniProt P19793); assay: OT_NURR1_NURR1RXRa_1440: Odyssey Thera (OT) 24-hour HEK293T Protein Complementation Assay for Nurr1/retinoid X receptor (RXR) (AID 2283386)
# How it was run: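 Interaction of Nurr1 with RXRα brings fused reporter fragments together in human HEK293T cells, restoring a functional reporter. Fluorescence intensity is measured 24 h after chemical treatment, and values are analysed in the positive direction against DMSO.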
# [7] = target: Estrogen receptor beta (Homo sapiens) (UniProt Q92731); assay: OT_ER_ERbERb_1440: Odyssey Thera (OT) 24-hour HEK293T Protein-Complementation Assay for Estrogen Receptor-beta/-beta Homodimer (AID 2283380);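 note: scored as signal increase over DMSO baseline for both agonists and antagonists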
# Sequence of Estrogen receptor beta (Homo sapiens) (Q92731 whole entry, looked up, the tested form may be a part): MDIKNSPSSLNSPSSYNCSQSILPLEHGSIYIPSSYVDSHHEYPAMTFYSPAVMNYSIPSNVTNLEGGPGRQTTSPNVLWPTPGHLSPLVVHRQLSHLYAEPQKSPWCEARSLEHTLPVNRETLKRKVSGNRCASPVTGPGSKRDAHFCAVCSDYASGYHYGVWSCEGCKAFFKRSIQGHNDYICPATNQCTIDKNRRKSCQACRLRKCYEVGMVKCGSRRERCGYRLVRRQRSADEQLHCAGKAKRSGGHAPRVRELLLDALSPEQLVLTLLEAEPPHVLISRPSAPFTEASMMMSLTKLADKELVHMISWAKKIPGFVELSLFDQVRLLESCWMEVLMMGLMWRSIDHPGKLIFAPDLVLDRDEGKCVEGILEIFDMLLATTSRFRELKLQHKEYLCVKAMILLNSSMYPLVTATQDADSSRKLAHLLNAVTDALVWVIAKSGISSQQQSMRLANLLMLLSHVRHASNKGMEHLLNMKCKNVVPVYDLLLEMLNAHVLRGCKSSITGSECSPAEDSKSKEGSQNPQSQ
# How it was run: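 HEK293T cells stably expressing ER beta LBD (aa 310-547) homodimer fragment-complementation reporter, dosed 24 h. Cells formaldehyde-fixed, Draq5-stained; gain in nuclear (agonist) or nuclear plus cytoplasmic (antagonist) fluorescence versus DMSO read by laser scanning cytometry.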
# [8] = target: Bile acid receptor (Homo sapiens) (UniProt Q96RI1); assay: OT_FXR_FXRSRC1_0480: Odyssey Thera (OT) 8-hour HEK293T Protein-Complementation Assay for Farnesoid X receptor/SRC-1 Co-activator (AID 2283383)
# Sequence of Bile acid receptor (Homo sapiens) (Q96RI1 whole entry, looked up, the tested form may be a part): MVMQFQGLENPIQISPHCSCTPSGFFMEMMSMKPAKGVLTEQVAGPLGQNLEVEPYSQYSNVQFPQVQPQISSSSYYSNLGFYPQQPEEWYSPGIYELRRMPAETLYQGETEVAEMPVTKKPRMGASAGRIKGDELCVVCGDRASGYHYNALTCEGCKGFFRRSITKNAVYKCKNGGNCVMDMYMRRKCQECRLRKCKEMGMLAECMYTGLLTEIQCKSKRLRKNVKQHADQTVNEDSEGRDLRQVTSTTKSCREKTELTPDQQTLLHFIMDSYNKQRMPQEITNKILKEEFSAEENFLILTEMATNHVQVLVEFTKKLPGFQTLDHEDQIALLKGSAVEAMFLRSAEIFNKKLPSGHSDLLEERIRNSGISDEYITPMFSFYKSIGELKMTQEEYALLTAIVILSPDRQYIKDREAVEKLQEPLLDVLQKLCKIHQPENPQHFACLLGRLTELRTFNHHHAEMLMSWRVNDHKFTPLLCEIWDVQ
# How it was run: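 Human kidney HEK293T cells carried FXR/SRC-1 fragment-complementation constructs. Compounds were added and incubated 8 h. Reporter reassembly upon receptor–co-activator interaction was then quantified by fluorescence, with curves fitted in the positive direction relative to DMSO.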
smiles,measurement,setting,value
c1coc(CNc2ncnc3nc[nH]c23)c1,outcome,[1],inactive
same,outcome,[2],inactive
same,outcome,[3],inactive
same,outcome,[4],inactive
CC(=O)OC(C)(C)C1CC=C(C)CC1 (stereo unspecified),outcome,[1],inactive
same,outcome,[2],inactive
same,outcome,[3],inactive
same,outcome,[4],inactive
CC/C(=C(\c1ccccc1)c1ccc(OCCN(C)C)cc1)c1ccccc1,AC50,[5],11.5 µM (active)
same,AC50,[6],10.4 µM (active) and 11.5 µM (active)
same,outcome,[3],inactive
same,outcome,[4],inactive
CCCCCC1C(=O)CCC1CC(=O)OC (stereo unspecified),outcome,[1],inactive
same,outcome,[2],inactive
same,outcome,[5],inactive
same,outcome,[3],inactive
same,outcome,[4],inactive
Cc1cccc(C)c1,outcome,[1],inactive
same,outcome,[2],inactive
same,outcome,[6],inactive
same,outcome,[3],inactive
O=C(O)C1=NN(c2ccc(S(=O)(=O)O)cc2)C(=O)C1,outcome,[1],inactive
same,outcome,[2],inactive
same,outcome,[5],inactive
same,outcome,[6],inactive
same,outcome,[3],inactive
same,outcome,[4],inactive
O=c1cc(-c2ccc(O)cc2)oc2cc(O)cc(O)c12,outcome,[3],inactive
CN(C)C(=O)Nc1ccccc1,outcome,[7],inactive
same,outcome,[1],inactive
same,outcome,[2],inactive
same,outcome,[6],inactive
same,outcome,[3],inactive
same,outcome,[4],inactive
CCCC(O)C(CC)CO (stereo unspecified),outcome,[7],inactive
same,outcome,[1],inactive
same,outcome,[2],inactive
same,outcome,[6],inactive
same,outcome,[3],inactive
same,outcome,[4],inactive
CCCC[N+](C)(CCCC)CCCC,outcome,[7],inactive
same,outcome,[6],inactive
same,outcome,[3],inactive
same,outcome,[4],inactive
CCCO[Si](OCCC)(OCCC)OCCC,outcome,[7],inactive
same,outcome,[1],inactive
same,outcome,[2],inactive
same,outcome,[3],inactive
CCCCOCCOCCO,outcome,[7],inactive
same,outcome,[1],inactive
same,outcome,[2],inactive
same,outcome,[6],inactive
same,outcome,[3],inactive
same,outcome,[4],inactive
CC1=CCC(=C(C)C)CC1,outcome,[1],inactive
same,outcome,[2],inactive
same,outcome,[5],inactive
same,AC50,[6],77.4 µM (active)
[O-]/[N+](=N\O)c1ccccc1,outcome,[7],inactive
same,outcome,[1],inactive
same,outcome,[2],inactive
same,outcome,[3],inactive
CCCCCCCCOC(C)=O,outcome,[1],inactive
same,outcome,[2],inactive
same,outcome,[5],inactive
same,outcome,[6],inactive
same,outcome,[3],inactive
C=C(C)C(=O)OCCC(C)OC(=O)C(=C)C (stereo unspecified),outcome,[1],inactive
same,outcome,[2],inactive
same,outcome,[5],inactive
same,outcome,[6],inactive
same,outcome,[3],inactive
same,outcome,[4],inactive
CC(=O)Oc1c(C)c(C)c2c(c1C)CC[C@@](C)(CCC[C@H](C)CCC[C@H](C)CCCC(C)C)O2,outcome,[1],inactive
same,outcome,[2],inactive
same,outcome,[3],inactive
CN1CCc2cccc3c2[C@H]1Cc1ccc(O)c(O)c1-3,outcome,[7],inactive
same,outcome,[1],inactive
same,outcome,[2],inactive
same,outcome,[3],inactive
CCCCCCCCCCCCOCCOS(=O)(=O)O,AC50,[1],10 µM (active)
same,AC50,[2],11 µM (active)
same,outcome,[5],inactive
same,outcome,[3],inactive
same,outcome,[4],inactive
NC(N)=S,outcome,[1],inactive
same,outcome,[2],inactive
same,outcome,[5],inactive
same,outcome,[6],inactive
same,outcome,[3],inactive
same,outcome,[4],inactive
C=CC(C)CCCC(C)(C)O (stereo unspecified),outcome,[7],inactive
same,outcome,[1],inactive
same,outcome,[2],inactive
same,outcome,[6],inactive
same,outcome,[3],inactive
same,outcome,[4],inactive
CC(=O)N(C)C,outcome,[1],inactive
same,outcome,[2],inactive
same,outcome,[3],inactive
same,outcome,[4],inactive
CC(O)CNCC(C)O (stereo unspecified),AC50,[1],29.8 µM (active)
same,outcome,[2],inactive
same,outcome,[3],inactive
same,outcome,[4],inactive
CC(C)(C)c1ccc(S)cc1,outcome,[7],inactive
same,outcome,[1],inactive
same,outcome,[2],inactive
same,outcome,[3],inactive
same,outcome,[4],inactive
C=CC(O)CCCCC (stereo unspecified),outcome,[5],inactive
same,outcome,[6],inactive
same,outcome,[3],inactive
COc1ccc(OC)cc1,outcome,[1],inactive
same,outcome,[2],inactive
same,outcome,[5],inactive
same,outcome,[6],inactive
same,outcome,[3],inactive
same,outcome,[4],inactive
C1=COCCC1,outcome,[1],inactive
same,outcome,[2],inactive
same,outcome,[8],inactive
same,outcome,[5],inactive
same,outcome,[3],inactive
CCCCCCCCCOS(=O)(=O)O,outcome,[1],inactive
same,outcome,[2],inactive
same,outcome,[3],inactive
same,outcome,[4],inactive
O=C(O)c1ccccc1O,outcome,[1],inactive
same,outcome,[2],inactive
same,outcome,[5],inactive
same,outcome,[6],inactive
same,outcome,[3],inactive
same,outcome,[4],inactive
CC(C)(C)C1CCC(O)CC1 (stereo unspecified),outcome,[1],inactive
same,outcome,[2],inactive
same,outcome,[6],inactive
O=C(c1ccc(OCCN2CCCCC2)cc1)c1c(-c2ccc(O)cc2)sc2cc(O)ccc12,AC50,[5],11.9 µM (active)
same,outcome,[5],inactive
same,AC50,[6],11.9 µM (active) and 11.8 µM (active)
same,outcome,[6],inactive
same,outcome,[3],inactive
O=Cc1ccccc1O,outcome,[1],inactive
same,outcome,[2],inactive
same,outcome,[3],inactive
same,outcome,[4],inactive
C=C(C)C(N)=O,outcome,[1],inactive
same,outcome,[2],inactive
same,outcome,[5],inactive
same,outcome,[6],inactive
same,outcome,[3],inactive
C[C@]12CC[C@@H]3c4ccc(O)cc4CC[C@H]3[C@@H]1CC[C@@H]2O,outcome,[5],inactive
same,outcome,[6],inactive
same,outcome,[3],inactive
same,outcome,[4],inactive
OC[C@@H](O)[C@H](O)[C@@H](O)[C@@H](O)CO,outcome,[1],inactive
same,outcome,[2],inactive
same,outcome,[5],inactive
same,outcome,[6],inactive
same,outcome,[3],inactive
same,outcome,[4],inactive
